Assay [1] deals with ATP-dependent translocase ABCB1 (Homo sapiens) (UniProt P08183). Description: P-glycoprotein substrate transport blockade – cell-based (AID 377; in the data active = fluorescence slope change above about 50%). The conditions noted are these: MDR1-expressing cells, fluorescent substrate accumulation slope; stronger effect = higher value; concentration not given here.
Assay [2] in a line: compounds altering viability of human ES cells (AID 493140; call rule not given here;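 also: cells exposed to compounds for four days before counting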). The following applies: human embryonic stem cell survival screen; stronger effect = higher value.
For assay [3], the target named is 6-phosphogluconate dehydrogenase, decarboxylating (Homo sapiens) (UniProt P52209). Description: inhibition of human phosphogluconate dehydrogenase – biochemical, recombinant enzyme, NADPH absorbance, primary screen (AID 1159550;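 active = at least 20% inhibition of 6-phosphogluconate dehydrogenase activity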). The conditions noted are these: recombinant 6PGD, NADPH absorbance 341 nm; at 10 µM; stronger effect = higher value.
Assay [4] concerns Aerobactin synthetase IucA (Klebsiella pneumoniae, hypervirulent). Kind of assay: biochemical IucA inhibition screen of LOPAC library by absorbance (AID 1346212; call rule not given here;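 also: 100% = no compound wells and 0% = no enzyme wells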). The conditions noted are these: IucA enzyme assay, absorbance (OD) readout; stronger effect = lower value;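 tested at 8 µM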.
Assay [5] in a line: viability loss in pontine glioma line – cell-based, SU-DIPG-XVII, MIPE5.0, CellTiter-Glo, qHTS, dose response (AID 1347060; cut-off not given, nearly all actives have AC50 up to about 26 µM). The conditions noted are these: CellTiter-Glo ATP luminescence.
A short description of assay [6]: viability loss in pontine glioma line – cell-based, SU-DIPG-XIII, MIPE4.0, CellTiter-Glo, qHTS, dose response (AID 1347061; cut-off not given, nearly all actives have AC50 up to about 37 µM;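 also: cells exposed to compound for 48 hours before readout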). The conditions noted are these: CellTiter-Glo ATP luminescence. Background: ATP-based viability assays read luminescence as a measure of living cells.
Assay [7] can be described thus: viability loss in pontine glioma line – cell-based, SU-DIPG-IV, MIPE4.0, CellTiter-Glo, qHTS, dose response (AID 1347063; cut-off not given, nearly all actives have AC50 up to about 30 µM;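 also: compound exposure lasted 48 hours before the viability readout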). The conditions noted are these: CellTiter-Glo ATP luminescence.
A short description of assay [8]: viability loss in pontine glioma line – cell-based, SU-DIPG-XIII, MIPE5.0, CellTiter-Glo, qHTS, dose response (AID 1347064; cut-off not given, nearly all actives have AC50 up to about 23 µM). The following applies: CellTiter-Glo ATP luminescence.
A short description of assay [9]: viability loss in pontine glioma line – cell-based, SU-DIPG-XXV, MIPE5.0, CellTiter-Glo, qHTS, dose response (AID 1347065; cut-off not given, nearly all actives have AC50 up to about 26 µM;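 also: cells exposed to compound for 48 hours before ATP readout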). The following applies: CellTiter-Glo ATP luminescence.
The nature of assay [10]: growth inhibition of DIPG cells – cell-based, MIPE4.0 library, CellTiter-Glo luminescence, qHTS (AID 1347066; cut-off not given, nearly all actives have AC50 up to about 30 µM;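 also: cells exposed to compound for 48 hours before readout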). The following applies: SU-DIPG-VI viability, CellTiter-Glo ATP luminescence.
Assay [11] in a line: JHH-DIPG-1 glioma cell viability, MIPE5.0 library, CellTiter-Glo luminescence, qHTS (AID 1347067; cut-off not given, nearly all actives have AC50 up to about 26 µM;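 also: cells exposed to compound for 48 hours before readout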). The conditions noted are these: JHH-DIPG-1 glioma viability, CellTiter-Glo ATP luminescence.
The nature of assay [12]: growth inhibition of DIPG cells – cell-based, MIPE5.0 library, qHTS (AID 1347068; cut-off not given, nearly all actives have IC50 up to about 30 µM). The conditions noted are these: SU-DIPG-XXV viability. On the technique in general: qHTS replaces the single test concentration by a dilution series.
Assay [13] can be described thus: viability loss with induced miR-34 in A549 – imaging, A549 dox-inducible miR-34, nuclei and caspase counts, primary screen (AID 1347080;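 active = compounds whose cell count with miR-34 switched on is under 0.7 times the count with it off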). The conditions noted are these: A549 miR-34 inducible, Hoechst nuclei count, 48 h.
Assay [14] is described as follows: MELAS cybrid and Rieske KO viability enhancers – cell-based, MELAS cybrids, Rieske KO mouse fibroblasts, CellTiter-Glo, primary screen (AID 1508586;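 active = mean z-score across replicates of 1.96 or higher in either the MELAS or the Rieske mutant cell line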;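 also: z relative to plate mean and SD of compound and empty wells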). The conditions noted are these: low glucose.
The target in assay [15] is NAD(+) hydrolase SARM1 (Homo sapiens) (UniProt Q6SZW1). Kind of assay: blocking NAD cleavage by SARM1 SAM-TIR – cell lysate, NAD-Glo luminescence (AID 1508614;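 active = compound whose remaining NAD level is above about 45 nM, limit read from the data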;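 also: higher remaining NAD means stronger inhibition of SARM1 NADase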). The conditions noted are these: SAM-TIR HEK293T lysate NADase, at 1 µM, stronger effect = higher value.
Assay [16] addresses Mitogen-activated protein kinase 7 (Homo sapiens) (UniProt Q13164). Kind of assay: Gal4-ERK5 driven luciferase induction – cell-based, HTS, primary screen (AID 1508626;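 active = luciferase signal above three times the same-plate solvent-only control wells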;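 also: luciferase driven by Gal4-ERK5 fusion binding five Gal4 sites before minimal TATA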). The conditions noted are these: HeLa Gal4-ERK5 transactivation, 18 h, at 5 µM, stronger effect = higher value.
Assay [17] is described as follows: galactose survival enhancers in mitochondrial complex I cybrids – cell-based, galactose medium, ATP luminescence, primary screen (AID 1645843;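 active = z-score of at least 1.8 in each of two replicates, scored against plate mean and spread of sample wells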;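 also: positive z means more ATP and so rescue of galactose-driven cybrid death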). The following applies: complex I mutant cybrid cells, 72 h, stronger effect = higher value.
A further assay concerns F380Y. Kind of assay: BK channel mutant inhibitors and activators – cell-based, U2OS BacMam, thallium flux, beta subunits, selectivity assay, profiling panel (AID 1259406).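 Also: initial slope of Thallos dye fluorescence rise after thallium is added; log ratio against the mean of 0.3% DMSO vehicle wells on the same plate.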 The following applies: U2OS BacMam BK variants, at 30 µM.
A further assay concerns F380Y/beta1. The description is as above. The conditions noted are these: U2OS BacMam BK variants, at 30 µM.
A further assay deals with F380Y/beta2Delta. Described as above. The conditions noted are these: U2OS BacMam BK variants, at 30 µM.
The next assay has as its system F380Y/beta4. The description is as above. The conditions noted are these: U2OS BacMam BK variants, at 30 µM.
The target in assay [18] is Calcium-activated potassium channel subunit alpha-1 (Homo sapiens) + Leucine-rich repeat-containing protein 26 (Homo sapiens) (UniProt Q12791+Q2I0M4). Described as above. The conditions noted are these: U2OS BacMam BK variants, F380Y/Slo1WT/gamma1, at 30 µM.
A further assay has as its system R275C. Described as above. The following applies: U2OS BacMam BK variants, at 30 µM.
For another assay, the system named is R275C/beta1. Described as above. The following applies: U2OS BacMam BK variants, at 30 µM.
A further assay relates to R275C/beta2Delta. Described as above. The following applies: U2OS BacMam BK variants, at 30 µM.
The test system of a further assay is R275C/beta4. The assay is described as above. The conditions noted are these: U2OS BacMam BK variants, at 30 µM.
A further assay has as its system R275C/Slo1WT/beta2. Described as above. The following applies: U2OS BacMam BK variants, at 30 µM.

Results on 3 compounds are retold here after PubChem BioAssay.

“And” between values parts separate entries of the source, which are not always exact repeats. Identical values can stand only once. Records with an inconclusive call do not appear. The source made the active and inactive calls.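 The calls were made as follows, unless noted: active = thallium flux through the channel raised or lowered by more than 3 SD from vehicle-only wells, actives on both sides; inactive = the rest.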

6-phosphogluconate dehydrogenase, decarboxylating (Homo sapiens), sequence (P52209 whole entry, looked up): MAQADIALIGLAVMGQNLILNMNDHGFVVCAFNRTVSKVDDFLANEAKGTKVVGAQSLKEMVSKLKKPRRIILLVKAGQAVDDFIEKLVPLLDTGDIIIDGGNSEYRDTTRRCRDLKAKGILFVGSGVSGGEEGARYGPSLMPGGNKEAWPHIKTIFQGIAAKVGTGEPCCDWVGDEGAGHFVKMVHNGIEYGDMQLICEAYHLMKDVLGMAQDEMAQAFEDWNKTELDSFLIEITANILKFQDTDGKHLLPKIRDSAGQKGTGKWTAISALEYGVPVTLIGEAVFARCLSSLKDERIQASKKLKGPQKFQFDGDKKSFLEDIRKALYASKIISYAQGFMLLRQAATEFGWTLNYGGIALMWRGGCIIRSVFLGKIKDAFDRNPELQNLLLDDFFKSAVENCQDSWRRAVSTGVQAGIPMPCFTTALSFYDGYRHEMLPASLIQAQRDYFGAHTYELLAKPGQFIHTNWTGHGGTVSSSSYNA
NAD(+) hydrolase SARM1 (Homo sapiens), sequence (Q6SZW1 whole entry, looked up, the tested form may be a part): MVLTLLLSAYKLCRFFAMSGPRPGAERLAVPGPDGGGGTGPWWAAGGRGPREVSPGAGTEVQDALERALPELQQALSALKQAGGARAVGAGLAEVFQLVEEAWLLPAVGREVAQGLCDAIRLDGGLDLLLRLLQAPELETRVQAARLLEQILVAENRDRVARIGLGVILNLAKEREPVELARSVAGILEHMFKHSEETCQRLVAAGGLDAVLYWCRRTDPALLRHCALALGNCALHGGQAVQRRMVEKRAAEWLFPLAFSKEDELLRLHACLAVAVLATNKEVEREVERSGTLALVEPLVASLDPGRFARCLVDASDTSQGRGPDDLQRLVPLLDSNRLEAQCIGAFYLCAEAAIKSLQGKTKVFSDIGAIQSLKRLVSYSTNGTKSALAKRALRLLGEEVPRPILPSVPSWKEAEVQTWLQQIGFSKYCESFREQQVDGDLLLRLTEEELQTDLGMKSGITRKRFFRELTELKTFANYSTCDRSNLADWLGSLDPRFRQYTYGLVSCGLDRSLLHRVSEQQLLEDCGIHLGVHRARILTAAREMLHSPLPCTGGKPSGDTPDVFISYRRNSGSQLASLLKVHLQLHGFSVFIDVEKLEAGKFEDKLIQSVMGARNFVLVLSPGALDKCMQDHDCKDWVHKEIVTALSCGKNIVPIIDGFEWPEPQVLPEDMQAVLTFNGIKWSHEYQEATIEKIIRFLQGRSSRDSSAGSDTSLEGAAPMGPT
ATP-dependent translocase ABCB1 (Homo sapiens), sequence (P08183 whole entry, looked up): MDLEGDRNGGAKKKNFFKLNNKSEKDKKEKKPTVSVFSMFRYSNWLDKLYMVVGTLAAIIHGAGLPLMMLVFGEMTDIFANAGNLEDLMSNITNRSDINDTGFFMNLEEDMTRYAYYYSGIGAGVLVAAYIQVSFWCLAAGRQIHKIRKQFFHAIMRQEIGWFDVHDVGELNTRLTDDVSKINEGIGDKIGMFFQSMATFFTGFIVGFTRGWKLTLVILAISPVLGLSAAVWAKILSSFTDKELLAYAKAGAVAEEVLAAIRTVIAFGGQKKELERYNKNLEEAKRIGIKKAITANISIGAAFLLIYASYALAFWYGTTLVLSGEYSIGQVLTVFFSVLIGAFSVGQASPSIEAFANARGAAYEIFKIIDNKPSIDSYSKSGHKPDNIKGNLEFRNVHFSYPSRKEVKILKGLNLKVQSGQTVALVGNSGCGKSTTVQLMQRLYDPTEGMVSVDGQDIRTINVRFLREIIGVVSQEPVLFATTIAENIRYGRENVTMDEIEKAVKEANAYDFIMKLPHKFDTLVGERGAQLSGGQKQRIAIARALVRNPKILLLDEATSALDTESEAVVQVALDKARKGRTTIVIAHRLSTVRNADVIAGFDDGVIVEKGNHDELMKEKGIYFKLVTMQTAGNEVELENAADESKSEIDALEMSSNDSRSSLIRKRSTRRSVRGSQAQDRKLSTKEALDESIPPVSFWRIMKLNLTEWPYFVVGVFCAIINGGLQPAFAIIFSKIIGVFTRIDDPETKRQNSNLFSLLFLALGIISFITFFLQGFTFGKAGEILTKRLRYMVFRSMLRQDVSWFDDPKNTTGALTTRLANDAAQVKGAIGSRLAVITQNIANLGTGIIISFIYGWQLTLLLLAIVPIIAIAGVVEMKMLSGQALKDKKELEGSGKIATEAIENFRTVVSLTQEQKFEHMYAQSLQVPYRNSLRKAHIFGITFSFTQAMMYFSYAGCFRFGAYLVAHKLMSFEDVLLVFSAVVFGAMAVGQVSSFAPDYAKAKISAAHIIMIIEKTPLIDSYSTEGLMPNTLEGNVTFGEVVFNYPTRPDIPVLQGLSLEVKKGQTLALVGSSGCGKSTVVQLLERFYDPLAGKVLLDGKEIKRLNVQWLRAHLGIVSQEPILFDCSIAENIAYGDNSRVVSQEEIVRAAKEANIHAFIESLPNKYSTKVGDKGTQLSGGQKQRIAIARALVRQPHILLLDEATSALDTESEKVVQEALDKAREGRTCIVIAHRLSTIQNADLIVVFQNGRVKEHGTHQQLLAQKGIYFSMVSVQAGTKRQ
Calcium-activated potassium channel subunit alpha-1 (Homo sapiens) + Leucine-rich repeat-containing protein 26 (Homo sapiens), sequence (Q2I0M4 whole entry, looked up, one chain of several): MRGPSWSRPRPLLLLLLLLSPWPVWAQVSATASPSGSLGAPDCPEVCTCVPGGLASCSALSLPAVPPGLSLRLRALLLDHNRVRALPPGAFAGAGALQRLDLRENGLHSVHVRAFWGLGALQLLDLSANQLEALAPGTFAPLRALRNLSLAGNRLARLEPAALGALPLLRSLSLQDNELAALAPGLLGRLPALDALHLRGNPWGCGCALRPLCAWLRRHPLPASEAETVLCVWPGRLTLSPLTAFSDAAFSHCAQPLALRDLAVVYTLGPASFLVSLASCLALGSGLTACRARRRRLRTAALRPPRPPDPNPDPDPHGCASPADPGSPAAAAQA
Mitogen-activated protein kinase 7 (Homo sapiens), sequence (Q13164 whole entry, looked up, the tested form may be a part): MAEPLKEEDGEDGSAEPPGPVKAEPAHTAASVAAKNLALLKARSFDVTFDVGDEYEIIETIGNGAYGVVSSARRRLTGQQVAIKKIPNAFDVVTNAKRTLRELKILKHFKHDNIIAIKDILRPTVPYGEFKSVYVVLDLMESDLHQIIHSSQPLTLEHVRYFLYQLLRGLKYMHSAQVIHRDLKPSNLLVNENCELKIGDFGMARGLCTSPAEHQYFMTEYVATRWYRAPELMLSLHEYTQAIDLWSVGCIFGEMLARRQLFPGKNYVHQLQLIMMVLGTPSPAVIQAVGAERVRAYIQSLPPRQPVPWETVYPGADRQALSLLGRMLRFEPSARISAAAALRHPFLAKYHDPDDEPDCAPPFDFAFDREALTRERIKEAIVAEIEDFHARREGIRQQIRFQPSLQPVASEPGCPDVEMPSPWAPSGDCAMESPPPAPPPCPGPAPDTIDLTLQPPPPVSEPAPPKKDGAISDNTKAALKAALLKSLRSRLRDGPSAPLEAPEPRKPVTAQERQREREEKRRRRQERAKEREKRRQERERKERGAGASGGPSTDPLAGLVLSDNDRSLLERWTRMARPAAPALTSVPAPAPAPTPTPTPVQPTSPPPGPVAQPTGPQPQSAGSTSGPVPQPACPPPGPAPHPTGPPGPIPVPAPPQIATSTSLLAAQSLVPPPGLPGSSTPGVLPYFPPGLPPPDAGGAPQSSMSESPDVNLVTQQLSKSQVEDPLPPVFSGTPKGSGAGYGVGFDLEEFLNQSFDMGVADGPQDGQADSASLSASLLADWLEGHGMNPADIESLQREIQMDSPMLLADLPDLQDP

Broadly, the inhibition is the change of the read-out against control, counted positive when it falls. The term remaining activity denotes the signal under treatment as a percentage of the control signal. Turning to `O=C1CC[C@@]2(O)[C@H]3Cc4ccc(O)c5c4[C@@]2(CCN3CC2CC2)[C@H]1O5`, the fluorescence slope change in assay [1] was 79.9% (active). The survival in [2] was 16.1 (inactive). Moreover, the inhibition in assay [3] is 9.6% (inactive). For the same compound, in [4], the remaining activity is 118% (inactive). The compound was classed as inactive in assay [5], in assay [6], in assay [7], in assay [8], in assay [9] and in assay [10]. The compound was classed as inactive in [11] and in [12]. The fold change was 0.971 (inactive) and 0.94 (inactive) and 0.843 (inactive) in assay [13] (stronger effect = lower value); 1.34 and 1.14 and 0.908 in assay [13] (measured here: relative caspase fold change +Dox/-Dox). Also, the cell count in assay [13] (measured here: total cells with miR-34 induction, stronger effect = lower value) was 11000 and 9230 and 9370; in assay [13] (measured here: total cells without miR-34 induction), 11300 and 9820 and 11100. The z-score is 0.477 (inactive) and 0.601 (inactive) in assay [14] (MELAS cybrid survival, CellTiter-Glo 48 h, stronger effect = higher value); 0.069 and -0.0949 in assay [14] (Rieske KO mouse fibroblast survival, CellTiter-Glo 72 h); 0.66 (inactive) and 0.275 (inactive) in assay [17]. In assay [15], the remaining NAD is 10 nM (inactive). Moreover, the luciferase signal in assay [16] was 48 AU (inactive). For the same compound, the log fold change Tl+ flux was 0.00675 (inactive) with F380Y; -0.0461 (inactive) with F380Y/beta1; 0.00968 (inactive) in the assay with F380Y/beta2Delta; -0.0353 (inactive) with F380Y/beta4; -0.0199 (inactive) in [18]; -0.0442 (inactive) with R275C. Also, the log fold change Tl+ flux in the assay on R275C/beta1 was 0.0294 (inactive); in the assay on R275C/beta2Delta, -0.0407 (inactive); in the assay with R275C/beta4, -0.0587 (inactive); in the assay on R275C/Slo1WT/beta2, 0.0463 (inactive).
For `C=C1[C@@H]2CC[C@H]3[C@]4(C)C[C@H](O[C@@H]5O[C@H](CO)[C@@H](OS(=O)(=O)O)[C@H](OS(=O)(=O)O)[C@H]5OC(=O)CC(C)C)C[C@@H](C(=O)O)[C@H]4CC[C@]3(C2)[C@H]1O`, the inhibition in assay [3] was 5.29% (inactive).
Turning to `COP(=O)(OC)OC(Br)C(Cl)(Cl)Br` (stereo not drawn), the inhibition in [3] was -10.9% (inactive).
